Experimental data as given in PubChem BioAssay AID1159580 (chemical genetic matrix, 2015).
“And” between values parts separate entries of the source, which are not always exact repeats. Equal entries are not always repeated. About 2,000 (36%) of roughly 5,500 compounds were called active. Roughly 18% stayed inconclusive and do not appear here. Rule as the data show it: active = normalized growth mostly below about 0.91 (no sharp cut-off); inconclusive = no clear call, values can overlap the other calls; inactive = mostly above about 0.92. This is one part of the list.

Assay: chemical genetic growth profiling, strain panel (AID 1159580);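 also: tested at 20 µM; growth read once vehicle control cultures reached saturation at 30 °C; 1 = growth at the plate median or of vehicle wells; lower values mean less growth of the strain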
Settings: growth OD

Measured: normalized growth

CNCCCN1c2ccccc2CCc2ccccc21
inactive: S. cerevisiae deletion strains, locus YKL009W, strain mrt4, stronger effect = lower value 1 | S. cerevisiae deletion strains, locus YKL068W, stronger effect = lower value 1 | S. cerevisiae deletion strains, locus YKL085W, strain MDH1 (second series), stronger effect = lower value 1.04 | S. cerevisiae deletion strains, locus YKL085W, strain MDH1, stronger effect = lower value 1.04 | S. cerevisiae deletion strains, locus YKL160W, strain elf1, stronger effect = lower value 1.03 | S. cerevisiae deletion strains, locus YKL190W, strain CNB1, stronger effect = lower value 1 | S. cerevisiae deletion strains, locus YKR001C, strain vps1, stronger effect = lower value 0.997 | S. cerevisiae deletion strains, locus YKR026C, strain gcn3, stronger effect = lower value 1.01 | S. cerevisiae deletion strains, locus YKR091W, strain srl3, stronger effect = lower value 1.01 | S. cerevisiae deletion strains, locus YLL001W, strain dnm1, stronger effect = lower value 1.03 | S. cerevisiae deletion strains, locus YLL026W, stronger effect = lower value 1.03 | S. cerevisiae deletion strains, locus YLL041C, strain sdh2, stronger effect = lower value 1.01 | S. cerevisiae deletion strains, locus YLR027C, strain aat2, stronger effect = lower value 1.03 | S. cerevisiae deletion strains, locus YLR039C, strain RIC1, stronger effect = lower value 1.22 | S. cerevisiae deletion strains, locus YLR058C, strain SHM2, stronger effect = lower value 1.01 | S. cerevisiae deletion strains, locus YLR102C, strain apc9, stronger effect = lower value 1 | S. cerevisiae deletion strains, locus YLR113W, strain HOG1, stronger effect = lower value 1.02 | S. cerevisiae deletion strains, locus YLR221C, strain rsa3, stronger effect = lower value 0.978 | S. cerevisiae deletion strains, locus YLR258W, strain gsy2, stronger effect = lower value 1 | S. cerevisiae deletion strains, locus YLR262C, strain YPT6 (second series), stronger effect = lower value 1.09 | S. cerevisiae deletion strains, locus YLR262C, strain YPT6, stronger effect = lower value 1.16 | S. cerevisiae deletion strains, locus YLR268W, strain sec22, stronger effect = lower value 0.988 | S. cerevisiae deletion strains, locus YLR320W, strain mms22, stronger effect = lower value 0.987 | S. cerevisiae deletion strains, locus YLR330W, strain CHS5, stronger effect = lower value 1.01 | S. cerevisiae deletion strains, locus YLR342W, strain FKS1 (second series), stronger effect = lower value 0.997 | S. cerevisiae deletion strains, locus YLR342W, strain FKS1, stronger effect = lower value 1.04 | S. cerevisiae deletion strains, locus YLR357W, strain rsc2, stronger effect = lower value 0.985 | S. cerevisiae deletion strains, locus YLR370C, strain arc18, stronger effect = lower value 1.02 | S. cerevisiae deletion strains, locus YLR371W, strain rom2, stronger effect = lower value 0.988 | S. cerevisiae deletion strains, locus YLR384C, strain iki3, stronger effect = lower value 1.01 | S. cerevisiae deletion strains, locus YLR418C, strain cdc73, stronger effect = lower value 0.938 | S. cerevisiae deletion strains, locus YML016C, strain PPZ1, stronger effect = lower value 0.997 | S. cerevisiae deletion strains, locus YML032C, strain rad52, stronger effect = lower value 0.999 | S. cerevisiae deletion strains, locus YML120C, strain ndi1, stronger effect = lower value 1.04 | S. cerevisiae deletion strains, locus YML124C, strain tub3, stronger effect = lower value 1 | S. cerevisiae deletion strains, locus YMR058W, strain fet3, stronger effect = lower value 1.02 | S. cerevisiae deletion strains, locus YMR078C, strain ctf18, stronger effect = lower value 1 | S. cerevisiae deletion strains, locus YMR125W, strain sto1, stronger effect = lower value 0.985 | S. cerevisiae deletion strains, locus YMR129W, stronger effect = lower value 1.01 | S. cerevisiae deletion strains, locus YMR205C, strain PFK2, stronger effect = lower value 1.04 | S. cerevisiae deletion strains, locus YMR223W, strain ubp8, stronger effect = lower value 0.983 | S. cerevisiae deletion strains, locus YMR231W, strain pep5, stronger effect = lower value 1.01 | S. cerevisiae deletion strains, locus YMR263W, strain SAP30, stronger effect = lower value 0.997 | S. cerevisiae deletion strains, locus YMR307W, strain GAS1, stronger effect = lower value 1.1 and 0.99 | S. cerevisiae deletion strains, locus YNL067W, strain RPL9B, stronger effect = lower value 0.998 | S. cerevisiae deletion strains, locus YNL071W, strain lat1, stronger effect = lower value 0.994 | S. cerevisiae deletion strains, locus YNL128W, strain TEP1, stronger effect = lower value 1.02 | S. cerevisiae deletion strains, locus YNL153C, strain GIM3, stronger effect = lower value 0.989 | S. cerevisiae deletion strains, locus YNL175C, strain NOP13, stronger effect = lower value 1 | S. cerevisiae deletion strains, locus YNL183C, strain NPR1, stronger effect = lower value 0.959 | S. cerevisiae deletion strains, locus YNL197C, strain WHI3, stronger effect = lower value 1 | S. cerevisiae deletion strains, locus YNL209W, strain ssb2, stronger effect = lower value 1 | S. cerevisiae deletion strains, locus YNL224C, strain SQS1, stronger effect = lower value 0.998 | S. cerevisiae deletion strains, locus YNL233W, strain BNI4, stronger effect = lower value 0.985 | S. cerevisiae deletion strains, locus YNL248C, strain rpa49, stronger effect = lower value 0.995 | S. cerevisiae deletion strains, locus YNL250W, strain rad50, stronger effect = lower value 1.01 | S. cerevisiae deletion strains, locus YNL271C, strain bni1, stronger effect = lower value 0.998 | S. cerevisiae deletion strains, locus YNL298W, strain CLA4, stronger effect = lower value 0.998 | S. cerevisiae deletion strains, locus YNL307C, strain MCK1, stronger effect = lower value 1 | S. cerevisiae deletion strains, locus YNL322C, strain KRE1 (second series), stronger effect = lower value 1.02 | S. cerevisiae deletion strains, locus YNL322C, strain KRE1, stronger effect = lower value 1.01 and 0.993 | S. cerevisiae deletion strains, locus YNR049C, strain mso1, stronger effect = lower value 1.01 | S. cerevisiae deletion strains, locus YNR052C, strain pop2, stronger effect = lower value 1.01 | S. cerevisiae deletion strains, locus YOL012C, strain htz1 0.655 | S. cerevisiae deletion strains, locus YOL147C, strain pex11, stronger effect = lower value 1 | S. cerevisiae deletion strains, locus YOR001W, strain rrp6, stronger effect = lower value 1.02 | S. cerevisiae deletion strains, locus YOR061W, strain CKA2, stronger effect = lower value 1.01 | S. cerevisiae deletion strains, locus YOR069W, strain VPS5, stronger effect = lower value 1.01 | S. cerevisiae deletion strains, locus YOR070C, strain gyp1, stronger effect = lower value 1.01 | S. cerevisiae deletion strains, locus YOR080W, strain dia2, stronger effect = lower value 1.03 | S. cerevisiae deletion strains, locus YOR083W, strain WHI5 (second series), stronger effect = lower value 1.03 | S. cerevisiae deletion strains, locus YOR083W, strain WHI5, stronger effect = lower value 1.02 | S. cerevisiae deletion strains, locus YOR106W, strain vam3, stronger effect = lower value 1.06 | S. cerevisiae deletion strains, locus YOR136W, strain idh2, stronger effect = lower value 0.999 | S. cerevisiae deletion strains, locus YOR144C, strain elg1, stronger effect = lower value 1 | S. cerevisiae deletion strains, locus YOR184W, strain ser1, stronger effect = lower value 1.03 | S. cerevisiae deletion strains, locus YOR231W, strain MKK1, stronger effect = lower value 1.01 | S. cerevisiae deletion strains, locus YOR265W, strain rbl2, stronger effect = lower value 1.02 | S. cerevisiae deletion strains, locus YOR270C, strain vph1, stronger effect = lower value 0.961 | S. cerevisiae deletion strains, locus YOR290C, strain snf2, stronger effect = lower value 0.981 | S. cerevisiae deletion strains, locus YOR316C, strain cot1, stronger effect = lower value 1.01 | S. cerevisiae deletion strains, locus YPL051W, strain arl3, stronger effect = lower value 1.01 | S. cerevisiae deletion strains, locus YPL055C, strain LGE1, stronger effect = lower value 0.96 | S. cerevisiae deletion strains, locus YPL078C, strain atp4, stronger effect = lower value 1.05 | S. cerevisiae deletion strains, locus YPL106C, strain sse1, stronger effect = lower value 1.04 | S. cerevisiae deletion strains, locus YPL240C, strain hsp82, stronger effect = lower value 1.01 | S. cerevisiae deletion strains, locus YPL241C, strain CIN2, stronger effect = lower value 1.01 and 0.994 | S. cerevisiae deletion strains, locus YPL256C, strain CLN2, stronger effect = lower value 1.01 | S. cerevisiae deletion strains, locus YPR119W, strain clb2, stronger effect = lower value 1 | S. cerevisiae deletion strains, locus YPR141C, strain kar3, stronger effect = lower value 1 | S. cerevisiae deletion strains, locus YPR163C, strain tif3, stronger effect = lower value 0.989 | S. cerevisiae deletion strains, locus YPR167C, strain met16, stronger effect = lower value 1.01 | S. cerevisiae deletion strains, strain wtn01, stronger effect = lower value 0.985 | S. cerevisiae strains, strain wild type, stronger effect = lower value 1.01
